From PubChem BioAssay (EPA / NIEHS)
Where “and” joins values, the source holds several entries; their conditions need not be identical. Identical values can stand only once. Results filed as inconclusive are left out. More than one record can exist for a structure, and the calls need not agree. Calls of active or inactive are those of the source. Rule for the calls, unless noted: active = hit-call score of the fitted dose curve at least 0.9, where 1 is the maximum; inactive = score below 0.9.

Assays:
[1] = read-out: Epidermal growth factor receptor (EGFR), EGFR (gene 1956); test: BSK_BE3C_EGFR: BioMAP Diversity Plus: BE3C Assay for Epidermal growth factor receptor (EGFR) Biomarker Activity (AID 2284281); settings: primary human bronchial epithelial cells
Outline: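 Human primary bronchial epithelial cells were exposed to compound for 24 h, and cell-surface EGFR was then quantified by ELISA. Activity was fitted in the positive direction against the DMSO vehicle baseline.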

[2] = read-out: KRT18 (gene 3875); test: BSK_BE3C_Keratin818: BioMAP Diversity Plus: BE3C Assay for Keratin 818 Biomarker Activity (AID 2284282); settings: primary human bronchial epithelial cells
Outline: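 ELISA read-out of Keratin 8/18 in BE3C human bronchial epithelial cultures, 24 h post-dosing; positive-direction fit vs DMSO baseline.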

[3] = read-out: Matrix Metallopeptidase 9 (MMP9), MMP9 (gene 4318); test: BSK_BE3C_MMP9: BioMAP Diversity Plus: BE3C Assay for Matrix Metallopeptidase 9 (MMP9) Biomarker Activity (AID 2284283); settings: primary human bronchial epithelial cells
Outline: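 Human primary bronchial epithelial cells exposed 24 h to compound. MMP9 quantified by ELISA. SRB total-protein staining of parallel cultures assesses cytotoxicity. Positive-direction fit relative to DMSO.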

[4] = read-out: Plasminogen activator inhibitor-1 (PAI1), SERPINE1 (gene 5054); test: BSK_CASM3C_PAI1: BioMAP Diversity Plus: CASM3C Assay for Plasminogen activator inhibitor-1 (PAI1) Biomarker Activity (AID 2284284); settings: primary human coronary artery smooth muscle cells;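 note: PAI-1 protein level measured by ELISA 24 h after dosing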
[5] = read-out: Monocyte Chemoattractant Protein-1 (MCP1), CCL2 (gene 6347); test: BSK_hDFCGF_MCP1: BioMAP Diversity Plus: hDFCGF Assay for Monocyte Chemoattractant Protein-1 (MCP1) Biomarker Activity (AID 2284285); settings: primary human foreskin fibroblasts
Outline: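 MCP-1 ELISA readout was taken 24 hours after dosing primary human dermal fibroblasts in the hDFCGF system, with DMSO as baseline. Parallel sulforhodamine B staining of total protein tracked overt cytotoxicity.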

[6] = read-out: Intercellular Adhesion Molecule 1 (ICAM1), ICAM1 (gene 3383); test: BSK_hDFCGF_ICAM1: BioMAP Diversity Plus: hDFCGF Assay for Intercellular Adhesion Molecule 1 (ICAM1) Biomarker Activity (AID 2284287); settings: primary human foreskin fibroblasts
Outline: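 ICAM-1 ELISA readout 24 h after dosing, DMSO as baseline, in human dermal foreskin fibroblast cultures. Cytotoxicity checked in parallel wells by SRB staining (0.1% SRB, 10% TCA fixation, 560 nm).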

[7] = read-out: TIMP metallopeptidase inhibitor 2 (TIMP2), TIMP2 (gene 7077); test: BSK_hDFCGF_TIMP2: BioMAP Diversity Plus: hDFCGF Assay for TIMP metallopeptidase inhibitor 2 (TIMP2) Biomarker Activity (AID 2284289); settings: primary human foreskin fibroblasts
Outline: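 Primary human foreskin fibroblasts in the hDFCGF system, dosed for 24 h; TIMP-2 level measured by ELISA, fitted in the positive direction against DMSO; cytotoxicity checked in parallel by sulforhodamine B total protein staining.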

[8] = read-out: Thrombomodulin, THBD (gene 7056); test: BSK_LPS_Thrombomodulin: BioMAP Diversity Plus: LPS Assay for Thrombomodulin Biomarker Activity (AID 2284296); settings: primary human HUVEC with PBMC
Outline: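 Thrombomodulin on the surface of LPS-activated endothelial/PBMC co-cultures was quantified by ELISA at 24 hours post-dosing, with DMSO as baseline. Parallel SRB total-protein staining flagged overt cytotoxicity.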

[9] = IUF_NPC2c_oligodendrocyte_migration_120hr: Leibniz Research Institute for Environmental Medicine (IUF) 120-hour Neural Progenitor Cell Migration Assay for Oligodendrocyte Migration (NPC2c) (AID 2284297);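 note: O4-positive oligodendrocyte migration distance divided by radial glia migration distance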
Outline: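 Human fetal neural progenitor spheres (0.3 mm) are plated on poly-D-lysine/laminin in N2 differentiation medium and exposed for 120 h, with half-medium renewal at day 3. Oligodendrocyte (O4+) migration distance comes from ICC imaging, normalised to radial glia migration.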

[10] = IUF_NPC2a_radial_glia_migration_120hr: Leibniz Research Institute for Environmental Medicine (IUF) 120-hour Neural Progenitor Cell Migration Assay for Radial Glia Migration (NPC2a) (AID 2284298)
Outline: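 Human fetal-cortex neural progenitor spheres (0.3 mm) plated on poly-D-lysine/laminin in N2 differentiation medium, exposed 120 h at 37C with half-medium renewal at day 3. Radial glia migration distance (um) measured from Hoechst-stained nuclei images; DMSO baseline.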

[11] = IUF_NPC2a_radial_glia_migration_72hr: Leibniz Research Institute for Environmental Medicine (IUF) 72-hour Neural Progenitor Cell Migration Assay for Radial Glia Migration (NPC2a) (AID 2284299)
Outline: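 Readout: mean of four manual brightfield measurements of radial glia migration distance (um) at 72 h. hNPC spheres (0.3 mm) exposed to 7 compound concentrations plus solvent control on PDL/laminin, 37C, 5% CO2; activity fitted relative to DMSO.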

[12] = IUF_NPC2b_neuronal_migration_120hr: Leibniz Research Institute for Environmental Medicine (IUF) 120-hour Neural Progenitor Cell Migration Assay for Neuron Migration (NPC2b) (AID 2284300)
Outline: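 0.3 mm hNPC spheres on poly-D-lysine/laminin in N2 differentiation medium exposed 120 h, half-medium refresh day 3; 7 concentrations, DMSO max 0.1%. Neuron (TUBB3) distance from sphere core by ICC imaging, normalised to radial glia migration.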

[13] = IUF_NPC3_neuronal_differentiation_120hr: Leibniz Research Institute for Environmental Medicine (IUF) 120-hour Neuronal Differentiation Assay (NPC3) (AID 2284301)
Outline: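 Value is percent TUBB3-positive neurons among Hoechst-stained nuclei in the migration area, scored by trained CNN after 120 h differentiation. Primary hNPC spheres on poly-D-lysine/laminin, N2 medium, continuous dosing from day 0, half-refeed day 3; DMSO reference.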

[14] = read-out: CD69, CD69 (gene 969); test: BSK_LPS_CD69: BioMAP Diversity Plus: LPS Assay for CD69 Biomarker Activity (AID 2284303); settings: primary human HUVEC with PBMC
Outline: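 CD69 surface levels were read by ELISA after 24 h chemical treatment of an LPS-stimulated HUVEC plus PBMC co-culture; positive-direction fit against DMSO vehicle.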

[15] = IUF_NPC5_oligodendrocyte_differentiation_120hr: Leibniz Research Institute for Environmental Medicine (IUF) 120-hour Oligodendrocyte Differentiation Assay (NPC5) (AID 2284304; active = hit-call score of the fitted dose curve at least 0.9, where 1 is the maximum;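 note: primary human fetal neural progenitor spheres plated to migrate and differentiate; share of O4-positive cells among Hoechst nuclei found by CNN image analysis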)
Outline: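 Human fetal neural progenitor spheres (0.3 mm) plated on poly-D-lysine/laminin in N2 differentiation medium and exposed for 120 h at 7 concentrations, with half-medium renewal at day 3. O4-positive cells identified by CNN, expressed as percent of Hoechst nuclei.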

[16] = IUF_NPC4_neurite_area_120hr: Leibniz Research Institute for Environmental Medicine (IUF) 120-hour Neuronal Morphology Assay for Neurite Area (NPC4) (AID 2284305; active = hit-call score of the fitted dose curve at least 0.9, where 1 is the maximum)
Outline: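 Neurite area (pixels, nuclei excluded) of TUBB3-positive neurons from hNPC spheres differentiating 5 days under continuous exposure at 37 C, 5% CO2. High-content imaging; loss of signal versus DMSO control across 7 concentrations.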

[17] = IUF_NPC2-5_cytotoxicity_72hr: Cytotoxicity Assessment at 72 hours in the Leibniz Research Institute for Environmental Medicine (IUF) Neural Progenitor Cell Migration and Differentiation Assay for Cytotoxicity (NPC2-5) (AID 2284306; active = hit-call score of the fitted dose curve at least 0.9, where 1 is the maximum;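 note: LDH release into supernatant measured by resorufin fluorescence marking membrane damage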)
Outline: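 Membrane-integrity cytotoxicity at 72 h, read as LDH-driven resorufin fluorescence in supernatant. hNPC spheres from fetal cortex differentiate on coated plates in N2 medium, 37C, 5% CO2; seven serial compound concentrations plus solvent control (DMSO ≤0.1%).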

[18] = IUF_NPC2-5_cytotoxicity_120hr: Cytotoxicity Assessment at 120 hours in the Leibniz Research Institute for Environmental Medicine (IUF) Neural Progenitor Cell Migration and Differentiation Assay (NPC2-5) (AID 2284307; active = hit-call score of the fitted dose curve at least 0.9, where 1 is the maximum;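 note: LDH released into supernatant as membrane damage marker via resorufin fluorescence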)
Outline: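 Human fetal (GW 16-19) neural progenitor spheres (0.3 mm) plated on poly-D-lysine/laminin in N2 differentiation medium, exposed 120 h with half-medium renewal at day 3; 7 concentrations plus solvent control, DMSO ≤0.1%. LDH release in supernatant read by resorufin fluorescence.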

[19] = IUF_NPC2-5_cell_number_120hr: Cell Number Assessment at 120 hours in the Leibniz Research Institute for Environmental Medicine (IUF) Neural Progenitor Cell Migration and Differentiation Assay (NPC2-5) (AID 2284308);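 note: count of Hoechst-stained nuclei in migration zone around plated human neural progenitor spheres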
Outline: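 Human fetal neural progenitor spheres (0.3 mm) plated on poly-D-lysine/laminin in N2 differentiation medium, exposed five days across 7 concentrations with half-medium refresh at day 3. Hoechst-positive nuclei counted in migration area at 120 h, relative to DMSO.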

[20] = IUF_NPC2-5_viability_120hr: Viability Assessment at 120 hours in the Leibniz Research Institute for Environmental Medicine (IUF) Neural Progenitor Cell Migration and Differentiation Assay (NPC2-5) (AID 2284312)
Outline: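 Alamar blue resorufin fluorescence read after 5 days of differentiation, with compound present from day 0 and replenished at day 3. Primary hNPC spheres on laminin-coated plates, 37C; seven concentrations plus solvent control, fitted against DMSO.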

[21] = CCTE_Mundy_HCI_iCellGluta_NOG_NeuriteLength: CCTE's Neurite Outgrowth Assay in iCellGluta cells for Neurite Length, Mundy Lab (AID 2284318; active = hit-call score of the fitted dose curve at least 0.9, where 1 is the maximum)
Outline: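 Automated high-content imaging of betaIII-tubulin (Alexa Fluor-488) and Hoechst-stained cells gave neurite length, normalized to the DMSO baseline.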

[22] = IUF_NPC1_cytotoxicity_72hr: Cytotoxicity Assessment at 72 hours in the Leibniz Research Institute for Environmental Medicine (IUF) Neural Progenitor Cell Proliferation Assay (NPC1) (AID 2284332; active = hit-call score of the fitted dose curve at least 0.9, where 1 is the maximum;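 note: rising LDH signal means more cytotoxicity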)
Outline: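 LDH in supernatant, resazurin→resorufin fluorescence (RFU), 72 h exposure, no re-dosing. Cells: primary hNPC spheres, one per well, EGF+FGF medium, 37C/5% CO2, pH 7.2-7.6. Fit: positive direction vs baseline and dynamic range.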

[23] = CCTE_Mundy_HCI_iCellGluta_NOG_NeuronCount: CCTE's Neurite Outgrowth Assay in iCellGluta cells for Neuron Count, Mundy Lab (AID 2284340; active = hit-call score of the fitted dose curve at least 0.9, where 1 is the maximum;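 note: cells fixed about 48 h after compound addition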)
Outline: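 Neuron count read by automated high-content imaging of Hoechst 33342 and betaIII-tubulin/Alexa Fluor-488 labelling in human iPSC glutamatergic neurons. Activity fitted relative to DMSO.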

Measured: AC50

[Cd+2].[Cl-].[Cl-]
inactive: [2] | [8] | [14] | [22]
active: [1] 31.6 µM and 12.3 µM | [3] 32 µM and 27.7 µM | [4] 10.9 µM and 13.8 µM | [5] 4.82 µM and 1.76 µM | [6] 9.72 µM and 13.9 µM | [7] 3.97 µM and 2.93 µM | [9] 15.1 µM | [10] 8.38 µM | [11] 8.95 µM | [12] 17.7 µM | [13] 0.00342 µM | [14] 7.19 µM | [15] 17.5 µM | [16] 15.6 µM | [17] 13.5 µM | [18] 11.2 µM | [19] 4.7 µM | [20] 6.4 µM | [21] 10.8 µM | [23] 15 µM
